Measurements from PubChem BioAssay AID1345085 (National Center for Advancing Translational Sciences (NCATS), 2018).
Records with an inconclusive call do not appear. A number with no mark means an inactive call. The source made the active and inactive calls. Calls come from the whole dose curve; as a rule, active = well fitted cell-killing curve with a large enough effect; inconclusive = small, poorly fitted or top-dose-only effect, or effect the other way; inactive = no such curve, though single readings can be large or run the other way.
% is set by controls: 0 for no effect and ±100 for the full control effect; potency is the fitted concentration of half-maximal effect.
Note: nearly all actives have a fitted effect of over 55% in size.

The molecules below were run on CASKI (assay: Confirmatory qHTS for gynecologic anti-cancer compounds from libraries of approved drugs and bioactive compounds). Settings: gynecologic cancer cell panel viability, ATPlite luminescence, 48 h; series mostly up to 57.6 µM.
Method in brief: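 Viability is measured as ATP-dependent luciferase light using ATPlite, read 15 min after reagent addition at room temperature. Compounds, in DMSO, span 57.5 uM down to 0.977 nM over 11 threefold steps for 48 h.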
For `Cc1ccc(C(=O)N(CCCN)C(c2nc3cc(Cl)ccc3c(=O)n2Cc2ccccc2)C(C)C)cc1` (centres undefined), the Potency was 27.3 µM (active).
`CN1CCN(CCOc2cc(OC3CCOCC3)c3c(Nc4c(Cl)ccc5c4OCO5)ncnc3c2)CC1` was tested, and the Potency was 19.3 µM (active).
In the case of `COC(C(=O)N1Cc2[nH]nc(NC(=O)c3ccc(N4CCN(C)CC4)cc3)c2C1)c1ccccc1` (centres undefined), the Potency is reported as 7.69 µM (active).
In the case of `OCCNC1CCCc2c1[nH]c1ccc(-c3ccccc3)cc21` (centres undefined), the Potency is reported as 30.6 µM (active).
With `NC(=O)Nc1cc(-c2cccc(F)c2)sc1C(=O)NC1CCCNC1` (centres undefined) the Potency was 2.17 µM (active).
In the case of `NS(=O)(=O)c1ccc(Nc2nc(OCC3CCCCC3)c3[nH]cnc3n2)cc1`, the Potency is reported as “inactive”.
In the case of `COc1ccc2c(c1)c(CC(=O)O)c(C)n2C(=O)c1ccc(Cl)cc1`, the Potency is reported as “inactive”.
`CN(C)C/C=C/C(=O)Nc1cc2c(Nc3ccc(F)c(Cl)c3)ncnc2cc1OC1CCOC1` (centres undefined) was tested, and the Potency was 21.7 µM (active).
`CC[C@H](Nc1ncnc2nc[nH]c12)c1nc2cccc(F)c2c(=O)n1-c1ccccc1` showed an activity change, negative = viability loss of -2.62% [at 10.7 µM].
For `CNC(=O)CN1CCC(Oc2cc3c(Nc4cccc(Cl)c4F)ncnc3cc2OC)CC1`, the Potency was 10.9 µM (active).
For `CCCC(Nc1nc(-c2ccc(NC(=O)NCC)c(OC)c2)ncc1C)c1cccnc1` (centres undefined), the Potency was “inactive”.
`NC(=O)c1cccc2cn(-c3ccc([C@@H]4CCCNC4)cc3)nc12` was tested, and the Potency was “inactive”.
With `COc1ccc(CCC(=O)c2c(O)cc(O[C@@H]3O[C@H](CO)[C@@H](O)[C@H](O)[C@H]3O[C@@H]3O[C@@H](C)[C@H](O)[C@@H](O)[C@H]3O)cc2O)cc1O` the Potency was “inactive”.
With `Cc1cc(Nc2nc(N[C@@H](C)c3ccc(F)cc3)c(C#N)cc2F)n[nH]1` the Potency was 13.7 µM (active).
In the case of `CNC1CCC(N(Cc2cccc(-c3ccncc3)c2)C(=O)c2sc3ccccc3c2Cl)CC1` (centres undefined), the Potency is reported as 34.3 µM (active).
In the case of `Cc1cc(Nc2cc(N3CCN(C)CC3)nc(Sc3ccc(NC(=O)C4CC4)cc3)n2)n[nH]1`, the Potency is reported as “inactive”.
`Cc1cc(Nc2cc(N3CCN(C)CC3)nc(/C=C/c3ccccc3)n2)n[nH]1` was tested, and the Potency was 19.3 µM (active).
`COc1ccc(OC)c(-c2nnc3ccc(-c4ccc(OC)c(O[C@@H]5CCOC5)c4)nn23)c1` was tested, and the Potency was “inactive”.
In the case of `Nc1ccccc1NC(=O)c1ccc(CNC(=O)OCc2cccnc2)cc1`, the Potency is reported as 15.3 µM (active).
With `CN[C@@H](C)C(=O)N[C@H]1CN(C(=O)CC(C)C)CC[C@H]2CC[C@@H](C(=O)NC(c3ccccc3)c3ccccc3)N2C1=O` the Potency was “inactive”.
For `CNC(=O)c1ccccc1Nc1nc(Nc2ccc(N3CCOCC3)cc2OC)ncc1Cl`, the Potency was 6.11 µM (active).
In the case of `Cc1cnc(Nc2ccc(OCCN3CCCC3)cc2)nc1Nc1cccc(S(=O)(=O)NC(C)(C)C)c1`, the Potency is reported as 19.3 µM (active).
`FC(F)(F)c1ccc(/C=C/c2nc(COc3ccc(CCCCn4ccnn4)cc3)co2)cc1` was tested, and the Potency was 0.137 µM (active).
In the case of `CCN(CC)CCOc1ccc(/C(=C(\Cl)c2ccccc2)c2ccccc2)cc1`, the Potency is reported as 112 µM (active).
For `O=C1Cc2cc(CCN3CCN(c4nsc5ccccc45)CC3)c(Cl)cc2N1`, the Potency was “inactive”.
With `O=C(/C=C/c1cccc(S(=O)(=O)Nc2ccccc2)c1)NO` the Potency was 4.73 µM (active).
`CN(C)CCC(CSc1ccccc1)Nc1ccc(S(=O)(=O)NC(=O)c2ccc(N3CCN(Cc4ccccc4-c4ccc(Cl)cc4)CC3)cc2)cc1[N+](=O)[O-]` (centres undefined) was tested, and the Potency was 3.85 µM (active).
In the case of `CC[C@H](CC#N)OC(=O)N[C@@H](C)c1cccc(NC(=O)Nc2ccc(-c3cnco3)c(OC)c2)c1`, the Potency is reported as “inactive”.
`CN(NC(=O)CC(=O)NN(C)C(=S)c1ccccc1)C(=S)c1ccccc1` was tested, and the Potency was “inactive”.
`CCc1c2c(nc3ccc(OC(=O)N4CCC(N5CCCCC5)CC4)cc13)-c1cc3c(c(=O)n1C2)COC(=O)[C@]3(O)CC` was tested, and the Potency was 19.3 µM (active).
`Cc1cnc(Nc2cccc(CN3CCOCC3)c2)nc1Nc1cccc(S(=O)(=O)NC(C)(C)C)c1` was tested, and the Potency was 15.3 µM (active).
With `C[C@]12CCC(=O)C=C1CC[C@@H]1[C@@H]2[C@@H](O)C[C@@]2(C)[C@H]1CC[C@]2(O)C(=O)CO` the Potency was “inactive”.
For `COC(C)(C)CCn1nc(Nc2c(C)cccc2C)c2cnc(Nc3ccc(OCCN4CCCC4)c(F)c3)nc21`, the Potency was 3.43 µM (active).
In the case of `CN(C)/N=N/c1nc[nH]c1C(N)=O`, the Potency is reported as “inactive”.
